# In the library only some 3.3% were active in any assay of this set; here they are far more common.
# Wnt act: Wnt/beta-catenin pathway activation. Wnt/beta-catenin reporter cell assay, activator, plate reader. activation, % at 9.35 µM. 300,000 compounds, 1.2% hits. AID 743398; in the data active = activation above about 30%, passing the limit was not always enough; inconclusive = no clear call, values can overlap the other calls;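 note: 0% = neutral control wells and 100% = positive control wells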
# GAA850 FXN act: frataxin GAA850 promoter activation; HEK293 lucGAA850 FXN promoter luciferase reporter, 24 h; percent of 10 µM SAHA response; activation, % at 6 µM; 360,000 compounds, 0.56% hits; AID 540364;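 active = activation above the average of all compounds screened plus 3 SD, cutoff fixed separately per campaign, cut at about 7.5% in these data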;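 note: 0% = DMSO wells and 100% = 10 µM SAHA wells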
# Statin myotox sup: suppression of simvastatin myotoxicity; AID 602340; rescue of ATP level, % at 7.49 µM; C2C12 myotubes + simvastatin, ATP luminescence, 48 h; scaled: DMSO 0, geranylgeraniol control 100; 330,000 compounds, 0.78% hits;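 active = mean ATP rescue above about 67%, or every replicate alone reaching that limit, limit read from the data, passing the limit was not always enough; inconclusive = no clear call, values can overlap the other calls; inactive = mean under the limit and some replicate under it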;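 note: myotubes were challenged with 10 µM simvastatin during compound exposure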
# esBAF inh: blocks esBAF chromatin remodeling in mouse ES cells | 350,000 compounds, 2% hits | Bmi1-luciferase knock-in reporter, 24 h; 100% = twice the neutral-well signal | reporter increase, % at 12.5 µM; in the data active = activation above about 40%; inconclusive = no clear call, values can overlap the other calls;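 note: 0% = median of the plate's neutral control wells and 100% = double that signal; a rise in the Bmi1 reporter signal indicates esBAF inhibition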
# MITF act: increases MITF-driven TRPM1 promoter luciferase signal; 300,000 compounds, 0.75% hits; activation, % at 12.5 µM; SK-MEL-5 TRPM1-promoter luciferase, 24 h; % of positive control, neutral wells = 0;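 active = mean activation of at least 80% with every replicate also reaching 80%; inconclusive = mean reaches 80% but some replicate falls short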;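 note: 0% = neutral control wells and 100% = parthenolide positive control wells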
# * = called active by the depositor; ? = inconclusive; nt = not tested or not shown.
SMILES,Wnt act,GAA850 FXN act,Statin myotox sup,esBAF inh,MITF act
COc1cc(SC)ccc1C(=O)Nc1ccc2c(c1)CCC2,-1,5,-23,47*,63
O=C(c1cc(-c2ccc(O)cc2)on1)N1CCCCCC1,40*,5,11,11,84*
N#C/C(=C(/O)CN1CCCCC1)c1nc(-c2ccc(Cl)cc2)cs1,nt,0,-66,60*,38
Cc1occc1C(=O)NNC(=O)c1ccccc1F,37*,3,nt,nt,26
CCc1ccc(NC(=O)c2cc(-c3ccco3)on2)cc1,nt,1,10,66*,101*
CCCCN1CCc2c([nH]c3c(C)cccc23)C1=O,27,6,nt,nt,92*
CSc1ccccc1NC(=O)c1ccc(Br)o1,6,2,7,52*,48
C[C@@H]1CN([C@H](C)CO)C(=O)Cc2cc(NC(=O)CCCCCC(=O)Nc3ccccc3N)ccc2O[C@@H]1CN(C)Cc1ccccc1,nt,nt,?,-9,nt
N#C/C(=C\c1c[nH]c2ccccc12)C(=O)NC1CC1,8,5,-9,71*,nt
C[C@@H]1CCCCO[C@H](CN(C)CC2CCCCC2)[C@@H](C)CN([C@@H](C)CO)C(=O)c2cc(NS(=O)(=O)c3cn(C)cn3)ccc2O1,nt,nt,-16,0,nt
COc1cccc(-c2ccc3n(c2=O)C[C@H]2[C@H](CO)[C@@H](C(=O)N(C)C)N(C(=O)C4CCCC4)[C@@H]32)c1,nt,nt,-8,-2,nt
CCCNC(=O)N[C@H]1CC[C@H](CC(=O)NC2CCCCC2)O[C@H]1CO,nt,nt,-3,5,nt
O=C(N/N=C/c1ccc2c(c1)OCO2)c1ccc(Br)o1,43*,6,nt,nt,87*
Cc1ccc(N2CCN(C(=O)c3ccccc3Br)CC2)c(C)c1,-4,2,81*,-3,0
C[C@@H]1CN([C@H](C)CO)C(=O)c2cc(/C=C/c3ccccc3)cnc2O[C@@H]1CN(C)Cc1cncnc1,nt,nt,-5,-3,nt
C[C@@H]1CCCCO[C@H](CN(C)Cc2ccncc2)[C@@H](C)CN([C@@H](C)CO)C(=O)c2cc(NC(=O)CCC(F)(F)F)ccc2O1,nt,nt,-4,-2,nt
COc1ccc(C(=O)NC(=S)Nc2ccccc2N2CCOCC2)cc1Br,nt,3,nt,nt,3
CC(=O)NC(CC(=O)NNC(=O)COc1c(C)cccc1C)c1ccccc1 (configuration not stated),62*,-1,nt,nt,-4
Cc1ccc(N=Nc2c(N)nn(-c3ccccc3)c2N)cc1,33*,0,nt,nt,10
O=C(CC1C(=O)NCCN1C(=O)c1ccc([N+](=O)[O-])cc1)Nc1ccc(F)cc1 (configuration not stated),-1,1,101*,3,2
O=C(O)c1cc(-c2ccc(/C=C3\NC(=O)N(c4ccccc4)C3=O)o2)ccc1Cl,9,1,2,6,-1
O=C(NC(=S)Nn1cnnc1)c1ccccc1Cl,-1,0,nt,nt,-12
CC(=O)N(C)C[C@@H]1Oc2cc(C3=CCCC3)ccc2S(=O)(=O)N([C@H](C)CO)C[C@H]1C,nt,nt,-2,-2,nt
Cc1ccc(S(=O)(=O)Nc2ccc3c(c2)CC(=O)N([C@H](C)CO)C[C@H](C)[C@H](CN(C)C(=O)Nc2ccc(F)cc2)O3)cc1,nt,nt,19,3,nt
C[C@H](CO)N1C[C@H](C)[C@H](CN(C)C)Oc2cc(C#Cc3ccncc3)ccc2S1(=O)=O,nt,nt,10,2,nt
SMILES,Wnt act,GAA850 FXN act,Statin myotox sup,esBAF inh,MITF act
Cc1ccc(NC(=O)c2ccc3nc[nH]c3c2)cc1C,9,3,3,88*,66
C[C@@H]1CN([C@H](C)CO)C(=O)c2cccc(NC(=O)c3nc4ccccc4s3)c2O[C@H]1CN(C)C(=O)Nc1ccccc1,nt,nt,35,-2,nt
O=C(NNS(=O)(=O)c1ccccc1)C1CCN(S(=O)(=O)c2ccc(Cl)cc2)CC1,-8,-1,14,7,nt
Cc1nc2ccc(NC(=O)c3ccc(Cl)s3)cc2s1,12,4,-16,79*,87*
Cc1cc(C(=O)Nc2cccc3c2O[C@@H](CN(C)C(=O)Nc2ccc4c(c2)OCO4)[C@@H](C)CN([C@H](C)CO)C3=O)n(C)n1,nt,nt,17,2,nt
Cc1c(C(=O)Nc2nccs2)oc2ccccc12,80*,5,20,70*,nt
C[C@H](CO)N1C[C@H](C)[C@H](CN(C)C(=O)Cc2cccnc2)Oc2cc(C3=CCCCC3)ccc2S1(=O)=O,nt,nt,3,-5,nt
Cc1ccnc(N/N=C/c2ccccc2)n1,22,0,4,-1,29
COc1cc2nc(Nc3ccc(C)c(C)c3)nc(N)c2cc1OC,5,0,-25,1,-34
Cc1ccccc1CNC(=O)Cc1ccccc1[N+](=O)[O-],25,6,-1,42*,30
O=[N+]([O-])c1cccc(C2CC(c3ccccc3)=NN2c2ccccc2)c1 (configuration not stated),0,3,38,0,nt
CCC(=O)Nc1nnc(-c2cccs2)s1,-2,2,nt,nt,8
Cc1ccc(-c2cnc3ccccc3n2)cc1C,40*,4,-50,-33,-16
CN1CCSc2ccc(C(=O)Nc3cccc(F)c3)cc21,10,5,-10,50*,65
CC1=NN(C(N)=S)C(=O)C1N=Nc1cccc(C)c1 (configuration not stated),25,2,-9,67*,50
CCOc1ccc2nc(NC(=O)CSCC(=O)Nc3cc(C)on3)sc2c1,?,0,5,5,104*
C[C@@H]1CN([C@H](C)CO)C(=O)c2cc(C3=CCCC3)cnc2O[C@H]1CN(C)C(=O)C1CC1,nt,nt,12,nt,nt
Nc1c2c(nc3sc4c(c13)CCCC4)-c1ccccc1CC2,42*,2,-29,-14,nt
Cc1ccc2nc(NC(=O)c3ccc(Cl)s3)sc2c1,?,4,-27,9,53
CO[C@H]1CN(C)C(=O)c2cc(NC(C)=O)ccc2OC[C@@H](C)N(Cc2cc(F)ccc2F)C[C@H]1C,nt,nt,12,3,nt
CCCCOC(=O)c1ccc(OC(=O)c2cccnc2)cc1,nt,0,-6,23,9
O=C(NCCCCNC(=O)c1cccnc1)c1cccnc1,nt,-1,5,2,nt
CCOC(=O)c1sc(NC(=O)c2sccc2C)cc1C,59*,5,-41,5,nt
COc1cccc(NC(=O)c2ccco2)c1,nt,4,-1,60*,35
Cc1cccc(S(=O)(=O)N2CC[C@@H]3[C@H]2c2cc(C#Cc4cccc(F)c4)ccc2N[C@@H]3CO)c1,nt,nt,42,0,nt
COc1cc(C(=O)Nc2ccc(N(C)C)cc2)cc(OC)c1OC,nt,3,15,71*,51
Cc1cccc(C(=O)NNC(=O)c2ccc(O)cc2)c1,3,3,-1,5,nt

# Screening data: PubChem BioAssay, several laboratories
